The values below come from PubChem BioAssay (NCI).

Test systems include DU-145 prostate; K-562 leukemia; MALME-3M melanoma; MDA-MB-231 breast; RXF 393 renal; SF-268 CNS; SF-295 CNS; SF-539 CNS; UACC-257 melanoma; M14 melanoma; HCT-15 colon; HT29 colon; SNB-75 CNS; SNB-19 CNS; U251 CNS; PC-3 prostate; SK-MEL-5 melanoma; UACC-62 melanoma; LOX IMVI melanoma; SK-MEL-28 melanoma.
Holding throughout (assay): NCI-60 one-dose screen, 48 h (100 = growth as untreated, 0 = no growth, -100 = all killed)
Holding throughout (conditions): 10 µM unless noted

The panel holds about 83,000 compounds, 20% with a hit somewhere; the sample as a whole holds those more often.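 Assay: single dose, 48 h. Readout: percent growth (0 = no net growth; negative = cell death). Active: <10.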 Unmarked numbers belong to inactive results. Active and inactive are the calls of the source.

In the case of `COc1cc(/C=C/C(=O)c2ccc(F)cc2)ccc1OCCCCOc1ccc(/C=C/C(=O)c2c(C)nc3ccccc3c2C)cc1OC`, the growth is 157% in the experiment with DU-145 prostate; 62.2% in the experiment on K-562 leukemia; 105% in the experiment on MALME-3M melanoma; 91.5% in the experiment with MDA-MB-231 breast; -10.5% (active) with RXF 393 renal; 127% in the experiment on SF-268 CNS. Further, the growth with SF-295 CNS is 98.8%; with SF-539 CNS, 138%; in the experiment with UACC-257 melanoma, 70.3%; in the experiment with M14 melanoma, 103%; with HCT-15 colon, 96.5%; with HT29 colon it was 100%. The growth in the experiment on SNB-75 CNS was 97.1%; in the experiment with SNB-19 CNS, 110%; in the experiment on U251 CNS it was 83.3%; with PC-3 prostate, 93.2%; in the experiment on SK-MEL-5 melanoma it was 62.4%; in the experiment with UACC-62 melanoma, 73.1%. Besides, the growth was 90.2% in the experiment with LOX IMVI melanoma and 122% in the experiment with SK-MEL-28 melanoma.
On to `NC(=O)C(=O)c1ccccc1NC=O`, for which the growth is 106% in the experiment with DU-145 prostate; 92.3% in the experiment on K-562 leukemia; 96.8% with MALME-3M melanoma; 97.7% in the experiment on MDA-MB-231 breast; 110% in the experiment on RXF 393 renal; 97.2% with SF-268 CNS. The growth with SF-295 CNS was 104%; in the experiment on SF-539 CNS, 102%; with UACC-257 melanoma it was 98.7%; in the experiment on M14 melanoma it was 92.7%; with HCT-15 colon it was 105%; in the experiment with HT29 colon, 101%. In addition, the growth was 77.2% in the experiment with SNB-75 CNS; 99.9% in the experiment on SNB-19 CNS; 96.3% in the experiment on U251 CNS; 90.1% in the experiment with PC-3 prostate; 103% in the experiment with SK-MEL-5 melanoma; 92.1% in the experiment on UACC-62 melanoma. Also, the growth in the experiment on LOX IMVI melanoma was 93.1%; with SK-MEL-28 melanoma, 101%.
In the case of `C=C1C(=O)O[C@H]2[C@H]1CC/C(COC(=O)c1cc3ccccc3s1)=C\CC[C@@]1(C)O[C@@H]21`, the growth in the experiment on DU-145 prostate is -80.6% (active); with K-562 leukemia it was 2.38% (active); with MALME-3M melanoma, -67.2% (active); with MDA-MB-231 breast, -66.1% (active); in the experiment on RXF 393 renal, -88.8% (active); with SF-268 CNS, -60.6% (active). The growth was 32% in the experiment with SF-295 CNS; -88.4% (active) in the experiment with SF-539 CNS; -63.3% (active) with UACC-257 melanoma; -81.1% (active) with M14 melanoma; -62.4% (active) in the experiment on HCT-15 colon; -75.4% (active) in the experiment with HT29 colon. For the same compound, the growth in the experiment with SNB-75 CNS was -7.28% (active); in the experiment on SNB-19 CNS, -9.05% (active); in the experiment on U251 CNS, -82.6% (active); with PC-3 prostate, -56% (active); in the experiment with SK-MEL-5 melanoma, -93.8% (active); in the experiment on UACC-62 melanoma, -61.1% (active). The growth with LOX IMVI melanoma was -83.7% (active); in the experiment on SK-MEL-28 melanoma, -70.7% (active).
Turning to `CC(C)=CCCC(C)c1ccc(C)c2c1OCN(CCCCCO)C2` (stereo not given), the growth in the experiment with DU-145 prostate is 109%; in the experiment on K-562 leukemia, 31.1%; in the experiment on MALME-3M melanoma, 93.6%; in the experiment on MDA-MB-231 breast, 93.4%; in the experiment on RXF 393 renal it was 90.1%; in the experiment on SF-268 CNS it was 97.5%. Moreover, the growth in the experiment with SF-295 CNS is 110%; in the experiment with SF-539 CNS it was 84.5%; in the experiment on UACC-257 melanoma it was 78.4%; with M14 melanoma it was 84.2%; with HCT-15 colon, 94%; in the experiment with HT29 colon it was 27.2%. For the same compound, the growth in the experiment on SNB-75 CNS was 85.6%; in the experiment on SNB-19 CNS, 88.8%; with U251 CNS, 83.8%; with PC-3 prostate, 66.6%; in the experiment with SK-MEL-5 melanoma it was 91.7%; with UACC-62 melanoma it was 82.8%. Moreover, the results for the growth in the experiment with LOX IMVI melanoma and in the experiment with SK-MEL-28 melanoma were 77.6% and 115%, respectively.
In the case of `NC(=O)c1cccc(-n2ccc3cc(NC(=O)c4ccc(N5CCOCC5)c(C(F)(F)F)c4)ccc32)n1`, the growth in the experiment with DU-145 prostate was 60.8%; in the experiment with K-562 leukemia it was 36.6%; with MALME-3M melanoma, 65.4%; in the experiment on MDA-MB-231 breast, 49.6%; in the experiment with RXF 393 renal, -21.1% (active); in the experiment with SF-268 CNS, 66.8%. Besides, the growth with SF-295 CNS is -52.1% (active); in the experiment on SF-539 CNS it was -15.4% (active); with UACC-257 melanoma, 74.6%; with M14 melanoma, 66.5%; with HCT-15 colon, 33.8%; in the experiment on HT29 colon, 14.3%. The growth in the experiment on SNB-75 CNS is 52.8%; in the experiment with SNB-19 CNS it was 70.7%; with U251 CNS, 44.1%; with PC-3 prostate, 34.5%; in the experiment on SK-MEL-5 melanoma, 49.7%; with UACC-62 melanoma it was 50.9%. For the same compound, the growth in the experiment on LOX IMVI melanoma was 64.4%; with SK-MEL-28 melanoma, 64.7%.
Take `CCNCCNc1cc(C2CCCCC2)c(C#N)c2nc3ccccc3n12`: the growth is 32.6% in the experiment with DU-145 prostate; -38.8% (active) in the experiment with K-562 leukemia; -72.4% (active) in the experiment with MALME-3M melanoma; -48.7% (active) with MDA-MB-231 breast; -81.1% (active) in the experiment on RXF 393 renal; 22.3% in the experiment on SF-268 CNS. The growth with SF-295 CNS was -53.5% (active); with SF-539 CNS, -88.8% (active); in the experiment on UACC-257 melanoma, -67.2% (active); in the experiment with M14 melanoma, -66% (active); in the experiment with HCT-15 colon it was 16.7%; in the experiment with HT29 colon, -50% (active). The growth was -26% (active) with SNB-75 CNS; 42.9% in the experiment with SNB-19 CNS; -37.7% (active) in the experiment with U251 CNS; 40.2% with PC-3 prostate; -55.1% (active) with SK-MEL-5 melanoma; -62% (active) in the experiment with UACC-62 melanoma. Further, the growth in the experiment with LOX IMVI melanoma was -94.8% (active); with SK-MEL-28 melanoma, -73.1% (active).
For `COc1ccc(CN2c3ccccc3Sc3ccccc32)cc1F`, the growth was 14.1% with DU-145 prostate; 11% in the experiment with K-562 leukemia; 32.6% with MALME-3M melanoma; 24.1% in the experiment on MDA-MB-231 breast; 7.16% (active) with RXF 393 renal; 38.8% in the experiment on SF-268 CNS. The growth was 12.4% in the experiment on SF-295 CNS; -6.34% (active) with SF-539 CNS; 54.8% with UACC-257 melanoma; -3.27% (active) with M14 melanoma; 15.9% in the experiment with HCT-15 colon; -4.41% (active) with HT29 colon. For the same compound, the growth is 45.1% in the experiment with SNB-75 CNS; 34.6% in the experiment with SNB-19 CNS; 20.1% with U251 CNS; 21.2% in the experiment with PC-3 prostate; 22.3% in the experiment with SK-MEL-5 melanoma; 28.5% in the experiment with UACC-62 melanoma. Besides, the growth in the experiment with LOX IMVI melanoma was 39.9%; in the experiment on SK-MEL-28 melanoma, 56.8%.
On to `O=C(c1ccccc1)c1ccc(C2CCCCC2)cc1`, for which the growth in the experiment on DU-145 prostate is 106%; in the experiment with K-562 leukemia, 103%; in the experiment on MALME-3M melanoma, 87.4%; in the experiment with MDA-MB-231 breast, 102%; with RXF 393 renal, 100%; with SF-268 CNS, 100%. For the same compound, the growth in the experiment with SF-295 CNS is 94.3%; with SF-539 CNS, 102%; in the experiment with UACC-257 melanoma, 105%; with M14 melanoma, 96.8%; in the experiment on HCT-15 colon, 91.5%; with HT29 colon, 91.5%. The growth was 97.5% in the experiment with SNB-75 CNS; 86.7% in the experiment on SNB-19 CNS; 88.9% with U251 CNS; 103% with PC-3 prostate; 96.6% in the experiment on SK-MEL-5 melanoma; 86.8% in the experiment with UACC-62 melanoma. In addition, the growth with LOX IMVI melanoma was 94.6%; in the experiment with SK-MEL-28 melanoma, 103%.
